From ChEMBL document CHEMBL3988442, “University of Dundee, Small-Polar-MMV Screening Library” (2021) come the findings set out here.

For some assays here: Results with a measured potency or affinity are listed apart.

Parameters in all cases: scale not given: direction of the effect not stated beside the values
The target in assay [1] is Protein translocase subunit SecA (Escherichia coli (strain K12)) (UniProt P10408). Description: Assay to Identify E. coli SecA ATPase Inhibitors. In kind it is functional. Conditions: 30 µM.
In assay [2] the target is T1, Ubiquitin-activating enzyme e1, putative (Leishmania donovani (strain BPK282A1)) (UniProt E9BSI1).
T1 sequence (whole entry): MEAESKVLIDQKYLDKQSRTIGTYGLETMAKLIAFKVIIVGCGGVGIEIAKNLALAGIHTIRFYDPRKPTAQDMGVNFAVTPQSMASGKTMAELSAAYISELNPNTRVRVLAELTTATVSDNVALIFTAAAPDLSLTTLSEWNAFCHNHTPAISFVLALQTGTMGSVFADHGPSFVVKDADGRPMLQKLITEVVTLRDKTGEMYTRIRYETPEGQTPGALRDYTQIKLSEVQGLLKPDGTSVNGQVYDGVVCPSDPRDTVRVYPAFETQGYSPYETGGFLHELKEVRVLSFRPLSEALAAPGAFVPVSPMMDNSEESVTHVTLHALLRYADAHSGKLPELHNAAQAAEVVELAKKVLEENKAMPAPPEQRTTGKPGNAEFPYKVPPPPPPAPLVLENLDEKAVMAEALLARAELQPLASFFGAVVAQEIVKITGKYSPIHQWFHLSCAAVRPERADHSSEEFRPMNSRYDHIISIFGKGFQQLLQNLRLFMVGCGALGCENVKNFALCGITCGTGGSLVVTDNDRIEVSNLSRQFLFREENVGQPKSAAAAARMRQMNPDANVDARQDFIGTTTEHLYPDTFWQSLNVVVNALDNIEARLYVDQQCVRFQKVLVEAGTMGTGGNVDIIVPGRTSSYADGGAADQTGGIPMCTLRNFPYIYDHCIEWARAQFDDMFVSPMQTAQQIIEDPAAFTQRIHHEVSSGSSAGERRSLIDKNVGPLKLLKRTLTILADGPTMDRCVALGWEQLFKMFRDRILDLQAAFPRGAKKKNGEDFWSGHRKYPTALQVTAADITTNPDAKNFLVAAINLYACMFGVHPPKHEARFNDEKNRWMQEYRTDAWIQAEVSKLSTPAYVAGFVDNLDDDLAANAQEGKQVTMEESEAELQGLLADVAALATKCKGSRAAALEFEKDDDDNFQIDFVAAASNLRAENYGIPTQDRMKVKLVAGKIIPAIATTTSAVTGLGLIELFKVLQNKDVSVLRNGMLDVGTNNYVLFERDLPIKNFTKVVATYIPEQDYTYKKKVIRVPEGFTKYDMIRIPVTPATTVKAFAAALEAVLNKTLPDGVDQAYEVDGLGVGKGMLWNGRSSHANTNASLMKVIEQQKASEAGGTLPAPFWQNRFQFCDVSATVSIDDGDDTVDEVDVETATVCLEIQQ
Description: Leishmania donovani Ubiquitin Activating Enzyme (LdE1). In kind it is functional. Particulars: 30 µM.

The target of assay [3] is AMP-activated protein kinase, AMPK (Homo sapiens) (UniProt P54646+O43741+P54619+Q9UGJ0+Q9Y478+Q13131+Q9UGI9). Description: AMP-dependent Kinase enzyme assay. An in vitro enzyme assay that detects ADP turnover that is directly proportional to AMPK activity. This uses naive AMPK that is activated during the assay with MK-8722. In kind it is functional. Particulars: 30 µM.

The target in assay [4] is Sialic acid-binding Ig-like lectin 9 (Homo sapiens) (UniProt Q9Y336). Description: Hs-Siglec9 ALPHAscreen SOP 20170721. Conditions: 10 µM. (In general: Alpha assays give light when donor and acceptor beads are brought close together.)
The next assay deals with Trypanosoma cruzi. Description: Trypanosoma cruzi phosphomannomutase and mannose-1-phosphate guanylyltransferase assay. The class given is functional. Conditions: 10 µM.
Assay [5] concerns the target T2, Arginase-2, mitochondrial (Homo sapiens) (UniProt P78540).
T2 sequence (whole entry): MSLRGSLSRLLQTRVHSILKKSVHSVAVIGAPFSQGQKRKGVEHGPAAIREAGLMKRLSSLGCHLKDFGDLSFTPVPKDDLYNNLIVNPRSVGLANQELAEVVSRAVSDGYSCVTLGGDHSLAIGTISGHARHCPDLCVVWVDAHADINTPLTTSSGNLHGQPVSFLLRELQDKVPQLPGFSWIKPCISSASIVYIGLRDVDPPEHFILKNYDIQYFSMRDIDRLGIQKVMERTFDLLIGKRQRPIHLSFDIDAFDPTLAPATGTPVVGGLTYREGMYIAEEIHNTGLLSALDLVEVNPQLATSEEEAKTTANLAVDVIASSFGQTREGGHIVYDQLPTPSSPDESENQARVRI
Description: in vitro enzyme assay to detect the production of urea directly proportional to the activity of Arginase II. Note: in the data most compounds retested in dose-response had high values. The class given is functional. Particulars: 33.3 µM.

Assay [6] deals with T3, Proteasome subunit beta (Trypanosoma cruzi) (UniProt O96673).
T3 sequence (whole entry): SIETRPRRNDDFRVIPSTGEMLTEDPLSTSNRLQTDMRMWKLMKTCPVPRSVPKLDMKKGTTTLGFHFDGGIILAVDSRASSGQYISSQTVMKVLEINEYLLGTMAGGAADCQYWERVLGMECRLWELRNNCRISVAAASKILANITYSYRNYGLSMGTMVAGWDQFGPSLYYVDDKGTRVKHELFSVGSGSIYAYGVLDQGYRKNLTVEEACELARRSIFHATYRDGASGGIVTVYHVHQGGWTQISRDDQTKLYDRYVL
Description: Trypanosoma cruzi proteasome chymotrypsin-like activity (TcProtChymo) assay. Note: in the data most compounds retested in dose-response had high values. The class given is functional. Particulars: 9.37 µM.

For another assay, the species on record is Homo sapiens. Description: To identify inhibition of the IFN signalling (Jak-Stat) pathway via expression of an eGFP reporter gene under the control of an IFN-stimulated response element (ISRE) containing MxA promoter. The class given is functional. Particulars: 30 µM.
Assay [7] addresses T4, Tyrosyl-tRNA synthetase, putative (Trypanosoma cruzi (strain CL Brener)) (UniProt Q4DSP6).
T4 sequence (whole entry): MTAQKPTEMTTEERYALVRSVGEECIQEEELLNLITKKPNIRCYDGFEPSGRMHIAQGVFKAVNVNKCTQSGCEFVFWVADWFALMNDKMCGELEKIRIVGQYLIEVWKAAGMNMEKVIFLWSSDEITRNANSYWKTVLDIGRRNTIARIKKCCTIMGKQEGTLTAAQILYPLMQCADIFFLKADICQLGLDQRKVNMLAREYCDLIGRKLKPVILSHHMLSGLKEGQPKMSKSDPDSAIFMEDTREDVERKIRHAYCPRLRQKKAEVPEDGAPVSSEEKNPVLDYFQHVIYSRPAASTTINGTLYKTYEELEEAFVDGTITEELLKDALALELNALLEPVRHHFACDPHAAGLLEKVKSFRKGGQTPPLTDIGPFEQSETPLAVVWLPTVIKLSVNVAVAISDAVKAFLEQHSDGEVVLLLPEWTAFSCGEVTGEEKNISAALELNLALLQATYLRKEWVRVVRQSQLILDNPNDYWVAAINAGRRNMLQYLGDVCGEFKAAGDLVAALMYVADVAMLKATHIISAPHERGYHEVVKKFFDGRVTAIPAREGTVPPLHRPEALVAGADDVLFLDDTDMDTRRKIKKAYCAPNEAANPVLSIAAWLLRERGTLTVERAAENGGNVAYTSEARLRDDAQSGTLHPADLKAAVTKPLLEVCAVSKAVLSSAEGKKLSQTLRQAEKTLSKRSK
Description: Trypanosoma cruzi tyrosyl tRNA synthetase (TcYRS) _High Tyrosine SOP. Note: in the data most compounds retested in dose-response had high values. In kind it is functional. Conditions: 30 µM.

Assay [8] concerns the target T4, Tyrosyl-tRNA synthetase, putative (Trypanosoma cruzi (strain CL Brener)). Description: Trypanosoma cruzi tyrosyl tRNA synthetase (TcYRS) SOP. In kind it is functional. Conditions: 30 µM.
Assay [9] addresses Chromo domain-containing protein 1 (Saccharomyces cerevisiae (strain ATCC 204508 / S288c) (Baker's yeast)) (UniProt P32657). Description: ScCHD-1 Enzyme Inhibition Assay. Note: in the data most compounds retested in dose-response had high values. In kind it is functional. Particulars: 30 µM.

Sequence of Chromo domain-containing protein 1 (Saccharomyces cerevisiae (strain ATCC 204508 / S288c) (Baker's yeast)) (P32657 whole entry, the tested form may be a part): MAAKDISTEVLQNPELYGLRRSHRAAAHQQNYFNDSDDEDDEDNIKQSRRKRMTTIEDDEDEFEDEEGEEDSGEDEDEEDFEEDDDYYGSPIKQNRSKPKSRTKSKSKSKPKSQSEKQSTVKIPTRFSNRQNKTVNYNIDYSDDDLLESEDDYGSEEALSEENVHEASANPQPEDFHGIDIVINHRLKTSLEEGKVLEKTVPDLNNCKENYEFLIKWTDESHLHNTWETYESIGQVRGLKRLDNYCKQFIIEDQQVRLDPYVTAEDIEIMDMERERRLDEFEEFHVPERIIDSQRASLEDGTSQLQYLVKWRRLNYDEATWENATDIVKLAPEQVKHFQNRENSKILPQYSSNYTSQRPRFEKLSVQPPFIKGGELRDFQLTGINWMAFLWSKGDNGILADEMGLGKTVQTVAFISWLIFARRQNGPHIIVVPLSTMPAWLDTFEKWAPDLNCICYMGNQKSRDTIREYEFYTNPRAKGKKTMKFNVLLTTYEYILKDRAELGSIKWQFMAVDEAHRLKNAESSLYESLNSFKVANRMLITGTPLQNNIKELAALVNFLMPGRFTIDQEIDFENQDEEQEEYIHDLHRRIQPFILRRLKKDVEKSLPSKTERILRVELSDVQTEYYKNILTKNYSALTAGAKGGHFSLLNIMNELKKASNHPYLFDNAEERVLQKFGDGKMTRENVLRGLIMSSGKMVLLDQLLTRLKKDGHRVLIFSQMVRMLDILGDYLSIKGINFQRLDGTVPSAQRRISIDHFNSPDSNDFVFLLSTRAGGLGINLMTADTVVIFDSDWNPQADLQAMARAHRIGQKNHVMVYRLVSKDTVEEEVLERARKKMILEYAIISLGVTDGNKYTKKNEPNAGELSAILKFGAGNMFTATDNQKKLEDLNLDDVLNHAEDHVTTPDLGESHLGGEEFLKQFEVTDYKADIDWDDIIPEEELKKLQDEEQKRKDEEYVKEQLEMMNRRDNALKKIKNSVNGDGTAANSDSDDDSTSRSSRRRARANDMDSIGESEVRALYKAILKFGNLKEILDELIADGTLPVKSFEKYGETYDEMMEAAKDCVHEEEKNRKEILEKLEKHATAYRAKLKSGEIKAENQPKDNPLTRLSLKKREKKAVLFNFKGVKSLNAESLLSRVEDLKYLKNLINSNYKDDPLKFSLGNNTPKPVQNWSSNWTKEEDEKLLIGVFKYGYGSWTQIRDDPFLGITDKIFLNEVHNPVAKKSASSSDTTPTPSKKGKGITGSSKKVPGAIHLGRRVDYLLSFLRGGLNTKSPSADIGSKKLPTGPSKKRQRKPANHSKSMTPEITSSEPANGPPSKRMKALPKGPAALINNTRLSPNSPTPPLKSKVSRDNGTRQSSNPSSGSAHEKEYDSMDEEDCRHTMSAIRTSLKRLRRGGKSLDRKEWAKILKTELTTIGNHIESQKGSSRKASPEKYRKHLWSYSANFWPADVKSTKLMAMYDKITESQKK
Sequence of Sialic acid-binding Ig-like lectin 9 (Homo sapiens) (Q9Y336 whole entry): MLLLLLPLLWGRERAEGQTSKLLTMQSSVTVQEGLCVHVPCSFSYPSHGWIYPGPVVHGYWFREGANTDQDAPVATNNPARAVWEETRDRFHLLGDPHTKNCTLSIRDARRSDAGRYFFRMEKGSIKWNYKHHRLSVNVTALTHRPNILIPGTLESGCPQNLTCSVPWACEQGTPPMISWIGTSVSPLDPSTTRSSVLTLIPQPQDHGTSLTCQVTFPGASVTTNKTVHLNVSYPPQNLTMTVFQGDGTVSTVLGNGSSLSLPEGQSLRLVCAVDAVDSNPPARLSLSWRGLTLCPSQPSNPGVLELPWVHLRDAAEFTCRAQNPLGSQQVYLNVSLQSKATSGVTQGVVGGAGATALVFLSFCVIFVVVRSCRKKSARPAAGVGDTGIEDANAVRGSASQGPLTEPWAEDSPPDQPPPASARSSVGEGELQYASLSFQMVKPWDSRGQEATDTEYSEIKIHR
Sequence of Protein translocase subunit SecA (Escherichia coli (strain K12)) (P10408 whole entry): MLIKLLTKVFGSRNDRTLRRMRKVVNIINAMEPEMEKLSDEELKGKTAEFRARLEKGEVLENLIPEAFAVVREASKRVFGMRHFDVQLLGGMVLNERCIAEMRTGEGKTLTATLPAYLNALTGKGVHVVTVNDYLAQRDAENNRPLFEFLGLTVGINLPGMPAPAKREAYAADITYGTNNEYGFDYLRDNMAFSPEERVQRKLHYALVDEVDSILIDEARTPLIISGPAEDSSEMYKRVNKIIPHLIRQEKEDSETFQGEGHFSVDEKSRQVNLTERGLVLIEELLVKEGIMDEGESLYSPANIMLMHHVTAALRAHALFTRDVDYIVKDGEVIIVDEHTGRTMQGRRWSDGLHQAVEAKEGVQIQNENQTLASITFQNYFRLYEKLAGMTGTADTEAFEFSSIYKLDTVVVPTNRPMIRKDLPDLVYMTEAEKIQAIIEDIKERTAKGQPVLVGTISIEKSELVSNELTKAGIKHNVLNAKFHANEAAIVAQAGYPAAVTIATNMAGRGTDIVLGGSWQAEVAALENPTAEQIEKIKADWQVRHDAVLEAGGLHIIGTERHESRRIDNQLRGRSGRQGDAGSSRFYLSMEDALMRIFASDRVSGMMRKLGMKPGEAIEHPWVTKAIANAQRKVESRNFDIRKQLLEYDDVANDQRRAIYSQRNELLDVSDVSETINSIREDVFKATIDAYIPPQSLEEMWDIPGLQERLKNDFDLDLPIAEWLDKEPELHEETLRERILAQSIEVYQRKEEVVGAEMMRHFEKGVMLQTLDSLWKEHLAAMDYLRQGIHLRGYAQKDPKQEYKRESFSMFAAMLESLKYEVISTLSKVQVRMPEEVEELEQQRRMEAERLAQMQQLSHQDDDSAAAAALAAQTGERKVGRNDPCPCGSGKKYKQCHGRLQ

`CCCN1CCN(C(=O)C(C)n2cc(Br)cn2)CC1` (stereo not given): the Percent Effect in assay [1] was -1.59%; in assay [2], 15.6%; in [3] it was 5.22%; in assay [4] it was 7.33%; in the assay with Trypanosoma cruzi, 3.05%; in assay [5], -137%. Besides, the Percent Effect in assay [6] is 10.3%; in the assay filed under Homo sapiens, -2.4%; in assay [7], 7.53%; in [8], 21%; in [9], -7.35%.
`O=C(c1cncc(Br)c1)N1CCC(O)(Cn2ccc3ccncc32)CC1`: the Percent Effect in [1] was 1.79%; in assay [2] it was 1.35%; in [3] it was 12.2%; in [4], -0.489%; in the assay on Trypanosoma cruzi, -7.91%; in [5] it was 1.62%. Further, the Percent Effect in [6] was 9.52%; in the assay listed under Homo sapiens it was 9.61%; in assay [7], 1.07%; in assay [8], 1.3%; in assay [9], -12.2%.
With `CCCNC(=O)c1sc(Nc2ccc(Cl)cn2)nc1C`, the Percent Effect in assay [1] was -0.647%; in assay [2], 17.3%; in assay [3], -1.88%; in assay [4], -4.2%; in the assay with Trypanosoma cruzi it was 4.13%; in assay [5], -0.88%. For the same molecule, the Percent Effect is 13.5% in assay [6]; -1.08% in the assay listed under Homo sapiens; 7.41% in [7]; 7.69% in [8]; -6.09% in [9].
For `COc1ccccc1C1CNC(=O)c2nc(-c3cnn(C)c3)[nH]c2C1` (stereo not given), the Percent Effect was 0.9% in [1]; 10.8% in assay [2]; -0.668% in assay [3]; 22.2% in assay [4]; 3.48% with Trypanosoma cruzi; 1.43% in assay [5]. For the same molecule, the Percent Effect in [6] was 10%; in the assay filed under Homo sapiens it was 5.8%; in [7], 5.82%; in assay [8], 17.1%; in assay [9], -0.454%.
On to `COCCN1CCC(NCc2cccc(F)c2)C1` (stereo not given), for which the Percent Effect in assay [1] was -3.31%; in assay [2], 13%; in assay [3], -4.27%; in assay [4] it was 0.179%; with Trypanosoma cruzi it was -5.24%; in assay [5] it was -4.27%. Moreover, the Percent Effect is 8.78% in [6]; 32.2% in the assay listed under Homo sapiens; 5.83% in [7]; 0% in [8]; -9.86% in assay [9].
Consider `CCS(=O)(=O)N(C)C(=O)c1cc(C)n(-c2cccc(OC)c2)c1C`, for which the Percent Effect in [1] was -6.4%; in assay [2], 20.2%; in [3], -7.29%; in assay [4], 7.26%; in the assay on Trypanosoma cruzi it was 3.68%; in assay [5], -5.32%. The Percent Effect is 4.34% in assay [6]; 28.1% in the assay filed under Homo sapiens; 4.43% in assay [7]; 21.5% in assay [8]; -8.76% in [9].
For `CC(=O)c1cccc(OCCCC(=O)N(C)Cc2ccccn2)c1`, the Percent Effect in [1] is 0.239%; in assay [2], 0%; in [3], -2.92%; in assay [4], 15.9%; with Trypanosoma cruzi, 4.25%; in [5], 2.86%. Moreover, the Percent Effect in assay [6] was 10.5%; in the assay listed under Homo sapiens, -7.21%; in assay [7], -0.529%; in assay [8], 4.88%; in assay [9], -9.86%.
Take `CC(C)CCN1CCNC(=O)C1CC(=O)N1CCc2sccc2C1` (stereo not given): the Percent Effect in assay [1] is -4.93%; in assay [2], 0%; in assay [3], 0.663%; in assay [4], 4.62%; in the assay with Trypanosoma cruzi, 3.44%; in assay [5], -15.2%. For the same molecule, the Percent Effect was 1.17% in assay [6]; -17.6% in the assay filed under Homo sapiens; 4.3% in [7]; 8.64% in assay [8]; 1.1% in assay [9].
Regarding `CC1(C)CC(N(Cc2ccccc2)Cc2cccnc2)CC(C)(C)N1`, the Percent Effect in assay [1] is -8.83%; in [2], 17.6%; in assay [3], -4.84%; in assay [4], 9.22%; in the assay with Trypanosoma cruzi, 5.73%; in [5] it was -6.73%. For the same molecule, the Percent Effect was 7.8% in assay [6]; -4.57% in the assay listed under Homo sapiens; 6.45% in assay [7]; 9.09% in assay [8]; -29.8% in [9].
For `Cc1nc[nH]c1CN(C)CC1CCCN(CCc2ccc(Cl)cc2)C1` (stereo not given), the Percent Effect in assay [1] was 0.978%; in assay [2] it was -5.48%; in [3], 4.19%; in [4] it was 6.4%; with Trypanosoma cruzi, 4.11%; in assay [5], 10.4%. For the same molecule, the Percent Effect in assay [6] is 5.32%; in the assay filed under Homo sapiens, 61.3%; in assay [7] it was 9.68%; in assay [8], 2.5%; in assay [9], -4.79%.
